We go through 15 compounds from PubChem BioAssay (NCATS).

Structures are written as SMILES. Several values for one entry are separate records, joined by “and”; a condition that tells them apart may be missing. Equal entries are not always repeated. Results filed as inconclusive are left out. Unmarked numbers belong to inactive results. Activity calls are given as the source filed them. The call rests on the fitted dose curve; in most records, active means well fitted curve in the direction sought with a large enough effect; inconclusive means small, poorly fitted or top-dose-only effect, or another doubt; inactive means no such curve, though single readings can be large; an effect the other way counts as inactive or inconclusive.

The subject of assay [1] is MKL-1. As to the kind of experiment: qHTS assay to identify novel small-molecules to repurpose for Merkel cell carcinoma treatment (AID 1296009). Further: nearly all actives have a fitted effect of over 60% in size. The note with it: MCC and control cell lines, CellTiter-Glo viability, 72 h; series mostly up to 46 µM. The method in brief: (§1)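 CellTiter-Glo luminescence after 72 hr compound exposure at 37 degree celsius gave cell viability. Libraries NPC and MIPE were run as 8- and 11-point dose responses; RLUs normalized to DMSO (negative) and no-cell (cytotoxicity) controls.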
For orientation: In qHTS, concentration-response curves come from the screen itself.

The subject of assay [2] is MKL-2. The description is as above. To be noted: MCC and control cell lines, CellTiter-Glo viability, 72 h; series mostly up to 46 µM. Summed up:
as §1

For assay [3], the system named is UISO. Described as above. To be noted: MCC and control cell lines, CellTiter-Glo viability, 72 h; series mostly up to 46 µM. Summed up: as §1
In general terms: In ATP-based viability assays light output follows the ATP content of the culture.

For assay [4], the system named is WaGa. The description is as above. To be noted: MCC and control cell lines, CellTiter-Glo viability, 72 h; series mostly up to 46 µM. Summed up: as §1
The test system of assay [5] is C33A. As to the kind of experiment: Primary qHTS to identify gynecologic anti-cancer compounds using libraries of approved drugs and bioactive compounds (AID 1345084). Further: nearly all actives have a fitted effect of over 55% in size. To be noted: Gynecologic cancer cell panel viability, ATPlite luminescence, 48 h; series mostly up to 57.5 µM. The method in brief:
(§2)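 Measured: luminescence after ATPlite addition (15 min, RT). Exposure: 48 h, 37 C, 5% CO2.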

The test system of assay [6] is CAOV3. The assay is described as above. To be noted: Gynecologic cancer cell panel viability, ATPlite luminescence, 48 h; series mostly up to 57.5 µM. The method in brief:
as §2

Assay [7] relates to CASKI. Described as above. To be noted: Gynecologic cancer cell panel viability, ATPlite luminescence, 48 h; series mostly up to 57.5 µM. Summed up: as §2
In assay [8] the test system is Es-2. The description is as above. The note with it: Gynecologic cancer cell panel viability, ATPlite luminescence, 48 h; series mostly up to 57.5 µM. The method in brief:
as §2

In assay [9] the test system is HeLa. The description is as above. To be noted: Gynecologic cancer cell panel viability, ATPlite luminescence, 48 h; series mostly up to 57.5 µM. Summed up: as §2
The test system of assay [10] is Hek293T. The description is as above. The note with it: Gynecologic cancer cell panel viability, ATPlite luminescence, 48 h, control line for the selectivity index; series mostly up to 57.5 µM. The method in brief:
as §2

Assay [11] concerns JEG-3. The description is as above. To be noted: Gynecologic cancer cell panel viability, ATPlite luminescence, 48 h; series mostly up to 57.5 µM. The method in brief: as §2
Assay [12] relates to OV90. The description is as above. To be noted: Gynecologic cancer cell panel viability, ATPlite luminescence, 48 h; series mostly up to 57.5 µM. The method in brief:
as §2

Assay [13] deals with PA-1. Described as above. The note with it: Gynecologic cancer cell panel viability, ATPlite luminescence, 48 h; series mostly up to 57.5 µM. The method in brief:
as §2

Assay [14] deals with SKOV3. Described as above. To be noted: Gynecologic cancer cell panel viability, ATPlite luminescence, 48 h; series mostly up to 57.5 µM. Summed up: as §2
The subject of assay [15] is Tov-21-G. The description is as above. To be noted: Gynecologic cancer cell panel viability, ATPlite luminescence, 48 h; series mostly up to 57.5 µM. The method in brief: as §2
The test system of assay [16] is Tov112D. The description is as above. To be noted: Gynecologic cancer cell panel viability, ATPlite luminescence, 48 h; series mostly up to 57.5 µM. The method in brief:
as §2

A short description of assay [17]: Drug repurposing screens with cells derived from glioblastoma tumor samples (AID 1345199). Further: nearly all actives have a fitted effect of over 40% in size. The note with it: GBM patient neurospheres viability, ATP luminescence, 48 h. Summed up:
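Primary testing used CD133+ neurospheres from four GBM patients, seven concentrations, 48 h exposure and ATP-based viability; confirmation added three slower-growing patient lines.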

Assay [18] can be described thus: qHTS assay to identify inhibitors of the type 1 interferon - major histocompatibility complex class I in skeletal muscle: Counter screen cell viability and HiBit confirmation (AID 1347412). Further: nearly all actives have a fitted effect of over 60% in size. To be noted: iHSKM muscle cells + IFN-b, HiBiT or CellTiter-Glo, 24 h. The method in brief:
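Myoblasts (C25cl48, HLA-B HiBiT) seeded in medium without dexamethasone, IFN-b 4 ng/ml added except unstimulated columns; 1 hr later compounds pinned (12-pt 1:3, top 46 uM final). Incubated 24 hrs, lysed 10 min, luminescence measured.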

The mark [19] stands for this setting: at 46.1 µM (top of the series), tumour line C.
On the % scale 0 is the no-effect control and ±100 the full control effect; potency means the concentration at half of the fitted maximal effect.

As to `COc1ccc2c3c1OC1C[C@@H](O)C=C[C@@]31CCN(C)C2` (stereo not given in full), the Potency entry in assay [1], in assay [2], in assay [3] and in assay [4] was “inactive” throughout.
For the compound `O=C(NOCC(O)CO)c1cc(Br)c(F)c(F)c1Nc1ccc(I)cc1F` (stereo not given), the Potency result in [1], in assay [2], in assay [3] and in assay [4] was “inactive” in each case.
Take `CCN(CC)CCOc1ccc(C(=C(Cl)c2ccccc2)c2ccccc2)cc1`: the Potency result in assay [1], in assay [2], in assay [3] and in assay [4] was “inactive” each time.
As to `Cc1cc(OCCCc2c(C(=O)O)n(Cc3cccnc3)c3c(-c4c(COc5ccc(N6CCN([S+](C)(=O)[O-])CC6)cc5)nn(C)c4C)cccc23)cc(C)c1Cl`, the Potency result in [1], in assay [2], in assay [3] and in [4] was “inactive” each time.
Regarding `CC(=O)CCCCn1c(=O)c2c(ncn2C)n(C)c1=O`, the Potency result in [1], in assay [2], in [3], in assay [4], in assay [5] and in assay [6] was “inactive” in each case. Moreover, the Potency result in [7], in [8], in [9], in assay [10], in assay [11] and in [12] was “inactive” each time. Moreover, the Potency result in [13], in [14], in assay [15] and in assay [16] was “inactive” each time. In addition, the activity, negative = cell killing is -6.47% in [17] (at 20 µM (top of the series), tumour line C); 0.116% in [17] (at 21.2 µM (top of the series), tumour line B); 1.87% in assay [17] (at 21.2 µM (top of the series), tumour line D); -23.5% in assay [17] (at 21.3 µM (top of the series), tumour line A).
Turning to `O=C(NC1CCOCC1)c1ccc(-c2cc(-c3cn[nH]c3-c3ccccn3)ccn2)cc1`, the Potency entry in [1], in assay [2], in assay [3], in assay [4], in assay [5] and in assay [7] was “inactive” in each case. Also, the Potency result in assay [8], in [9], in assay [10], in assay [11], in assay [12] and in assay [13] was “inactive” throughout. Besides, the Potency result in assay [14], in assay [15] and in assay [16] was “inactive” throughout.
Consider `COc1ncc(-c2ccc3nccc(-c4ccnnc4)c3c2)cc1NS(=O)(=O)c1ccc(F)cc1F`, for which the Potency in assay [1] is 1.48 µM (active); in [2], 105 nM (active); in [3] it was 23.5 nM (active); in [4] it was 526 nM (active); in assay [9] it was 631 nM (active); in assay [10] it was 100 nM (active). The Potency in [11] is 25100 nM (active); in assay [12] it was 3.55 µM (active); in assay [13], 355 nM (active); in assay [15] it was 12.6 µM (active).
Take `COc1ccc2cccc(CCNC(C)=O)c2c1`: the Potency entry in assay [1], in assay [2], in [3], in assay [4], in assay [5] and in assay [7] was “inactive” each time. Also, the Potency entry in assay [8], in assay [9], in assay [10], in [11], in assay [12] and in [13] was “inactive” each time. For the same compound, the Potency entry in assay [14], in [15] and in [16] was “inactive” in each case.
As for `CC[C@]1(O)C[C@@H]2CN(CCc3c([nH]c4ccccc34)[C@@](C(=O)OC)(c3cc4c(cc3OC)N(C)[C@H]3[C@@](O)(C(=O)OC)[C@H](OC(C)=O)[C@]5(CC)C=CCN6CC[C@]43[C@@H]65)C2)C1`, the Potency in [1] is 75 nM (active) and 168 nM (active); in assay [2], 75 nM (active) and 150 nM (active); in assay [3], 237 nM (active); in assay [4], 26.6 nM (active) and 75 nM (active); in assay [5], 1580 nM (active); in assay [8] it was 1.12 µM (active) and 708 nM (active) and 794 nM (active). Further, the Potency is 316 nM (active) and 1.12 µM (active) and 631 nM (active) in assay [9]; 631 nM (active) in [11]; 11.2 µM (active) and 4.47 µM (active) and 7.94 µM (active) in [12]; 316 nM (active) and 355 nM (active) in [13]; 316 nM (active) and 447 nM (active) and 631 nM (active) in assay [15]; 158 nM (active) and 316 nM (active) in [16].
On to `CC(C)(C)c1ccc(C(O)CCCN2CCC(C(O)(c3ccccc3)c3ccccc3)CC2)cc1` (stereo not given), for which the Potency entry in [1], in [2], in assay [3], in assay [4], in [5] and in assay [6] was “inactive” each time. For the same compound, the Potency result in assay [7], in assay [8], in assay [9], in assay [10], in [11] and in assay [12] was “inactive” throughout. In addition, the Potency result in assay [13], in [14], in assay [15] and in [16] was “inactive” each time. For the same compound, the activity, negative = cell killing in assay [17] (setting [19]) was -2.38%. The Potency in assay [17] (tumour line A) was 5010 nM (active); in [17] (tumour line B), 11200 nM (active); in assay [17] (tumour line D) it was 10000 nM (active); in assay [18] (Viability), 22200 nM (active).
In the case of `COc1cc2c(cc1OC)CN(CCc1ccc(NC(=O)c3cc(OC)c(OC)cc3NC(=O)c3cnc4ccccc4c3)cc1)CC2`, the Potency result in [1], in assay [2], in assay [3] and in assay [4] was “inactive” each time. Besides, the Potency in [13] was 11200 nM (active).
As for `C=C1C(=O)[C@@]23C(CC[C@@H]1[C@H]2O)[C@@]12CO[C@]3(O)[C@@H](O)[C@@H]1C(C)(C)CC[C@@H]2O` (stereo not given in full), the Potency is 1.18 µM (active) in [1]; 935 nM (active) in assay [2]; 14800 nM (active) in assay [3]; 833 nM (active) in [4]; 28200 nM (active) in [5]; 28200 nM (active) in assay [10]. The results for the Potency in [18] (HiBiT) and in assay [18] (Viability) were 8830 nM (active) and 35200 nM (active), respectively. Also, the Potency result in assay [9], in assay [12] and in assay [16] was “inactive” each time.
For the compound `NCCS`, the Potency entry in assay [1], in assay [2], in assay [3], in assay [4], in [5] and in assay [7] was “inactive” in each case. Moreover, the Potency result in [8], in [9], in assay [10], in assay [11], in assay [12] and in assay [13] was “inactive” in each case. Further, the Potency entry in assay [14], in assay [15] and in assay [16] was “inactive” throughout. Besides, the activity, negative = cell killing in assay [17] (at 45.9 µM (top of the series), tumour line B) was -3.94% and -12.1%; in assay [17] (at 45.9 µM (top of the series), tumour line D), -6.82% and -13.2%; in [17] (at 46 µM (top of the series), tumour line A), -8.15% and -11.3%; in [17] (setting [19]) it was -12.7% and -9.68%.
Turning to `CCS(=O)(=O)N1CC(CC#N)(n2cc(-c3ncnc4[nH]ccc34)cn2)C1`, the Potency entry in [1], in [2], in [3], in [4], in assay [5] and in [6] was “inactive” throughout. For the same compound, the Potency result in assay [7], in assay [8], in [9], in assay [10], in assay [11] and in assay [12] was “inactive” throughout. Further, the Potency result in assay [13] and in [16] was “inactive” throughout. Besides, the activity change, negative = inhibition in assay [18] (Viability, at 45.9 µM (top of the series)) was -4.12%.
Regarding `CN(C)C1CCN(C(=O)c2ccc(NC(=O)Nc3nc(N4CCOCC4)nc(N4CCOCC4)n3)cc2)CC1`, the Potency in assay [1] is 0.132 µM (active); in assay [2], 296 nM (active); in assay [3], 26.4 nM (active); in assay [4], 105 nM (active); in assay [5], 178 nM (active); in assay [7], 141 nM (active). Moreover, the Potency in assay [8] was 794 nM (active); in assay [9], 794 nM (active); in assay [10], 891 nM (active); in assay [12] it was 0.141 µM (active); in [14] it was 100 nM (active).
